PNC inhibitor: perinucleolar compartment assembly inhibition. PC3M PTB-GFP, PNC prevalence imaging, 16 h; active compounds read low. activity change (PNC), negative = inhibition, % at 10 µM. 140,000 compounds, 3.1% hits. AID 2417;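 active = readout at or below -70, meaning at least 70% loss of cells showing the perinucleolar compartment, a nuclear body marking cancer cells; inconclusive = readout between -30 and a set limit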;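 also: plate controls were DMSO wells for no effect and camptothecin positive control wells for full effect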
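Read-out is percentage of cells bearing a perinucleolar compartment, from automated 20x imaging of fixed, Hoechst-stained PC3M PTB-GFP cells. Cells were seeded 4 h, then exposed 16 h to compound (23 nl of library stock) in duplicate plates.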
HPGD inh: inhibitors of human 15-hydroxyprostaglandin dehydrogenase (HPGD); Potency, µM, for the others: at the top dose activity change, negative = inhibition, actives largely listed as inhibitors; AID 894; purified HPGD, NADH fluorescence kinetic, PGE2 substrate; 150,000 compounds, 4.3% hits; P15428; also: potency is read from the fitted curve at half-maximal effect
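20 nM HPGD preincubated 15 min at room temperature with compound in 50 mM Tris-HCl pH 8, 0.01% Tween 20. Started with 1 mM NAD+ and 30 uM prostaglandin E2; NADH fluorescence (360/450 nm) read 5 times over 30-s intervals, last minus first.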
ALDH1A1 block: inhibitors of human aldehyde dehydrogenase 1A1. P00352. Purified ALDH1A1, NADH fluorescence, propionaldehyde substrate. Potency, µM (titrated, usually from 75.3 µM), for inactives: top-dose activity, negative = inhibition, hits mostly inhibitors. 220,000 compounds, 7.3% hits;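 also: potency is read from the fitted curve at half-maximal effect; plate controls were no enzyme wells and a reference inhibitor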
Target sequence (P00352 whole entry, looked up): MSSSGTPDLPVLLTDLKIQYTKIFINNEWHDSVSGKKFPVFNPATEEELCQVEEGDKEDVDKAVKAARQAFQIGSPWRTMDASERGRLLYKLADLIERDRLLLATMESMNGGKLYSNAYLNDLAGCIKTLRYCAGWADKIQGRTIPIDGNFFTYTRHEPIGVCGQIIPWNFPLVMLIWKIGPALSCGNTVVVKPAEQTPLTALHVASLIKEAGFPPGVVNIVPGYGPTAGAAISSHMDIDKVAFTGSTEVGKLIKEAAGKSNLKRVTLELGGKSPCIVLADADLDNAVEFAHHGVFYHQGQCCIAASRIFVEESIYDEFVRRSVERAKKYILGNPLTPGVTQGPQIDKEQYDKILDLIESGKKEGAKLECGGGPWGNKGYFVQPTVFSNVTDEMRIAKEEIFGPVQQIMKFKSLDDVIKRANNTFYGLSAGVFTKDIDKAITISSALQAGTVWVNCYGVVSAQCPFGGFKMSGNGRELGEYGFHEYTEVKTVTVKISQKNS
The depositor's hits bear a star; ! = not confirmed by another sample; [ ] = another dose, or the depositor's remark. Sampled rows, rich in hits. Any-hit rate of the full collection: about 11%. Unless noted, calls follow the shape of the dose curve; as a rule, active = well fitted inhibition curve with a large enough effect (not every such curve was filed as active); inconclusive = small, poorly fitted or top-dose-only effect, or another doubt; inactive = no such curve, though single readings can be large or run the other way. Unless noted, % is scaled to controls: 0 for no effect and ±100 for the full control effect.

Results for CCn1c(C)nc2cc(C(=O)n3cc(C(=O)c4ccccc4O)cn3)ccc21 ?
PNC inhibitor: inconclusive; ALDH1A1 block: 3.9%

Results for CC(C)=CC(=O)Nc1ccc(S(=O)(=O)Nc2ccccn2)cc1 ?
ALDH1A1 block: -2.7%

Results for c1ccc2c(c1)ncn2Cc1nnc2sc(-c3ccncc3)nn12 ?
PNC inhibitor: 0.6; HPGD inh: 7.94µM*; ALDH1A1 block: 10µM*

How did Cc1ccccc1C(C(=O)NC1CCCCC1)N(C(=O)c1ccccn1)c1cccnc1 (centres undefined) do in these assays?
ALDH1A1 block: 7.1%

What do the screens show for `CC(=O)N1N=C(c2ccncc2)CC1c1ccccc1O` (centres undefined)?
ALDH1A1 block: -6.0%

How did Cc1cc(C=C2C(=O)c3ccccc3C2=O)c(C)n1-c1ccc(Cl)cc1 do in these assays?
PNC inhibitor: 19.6; HPGD inh: -10.3%; ALDH1A1 block: 2.24µM*

How did O=c1[nH]n2c(=O)c3c([nH]c2c1N=Nc1cccc(Cl)c1)CCCC3 do in these assays?
PNC inhibitor: -18.3; HPGD inh: 15.8µM*; ALDH1A1 block: -1.8%

How did COc1ccc(OCc2nnc(SC3CCOC3=O)n2-c2ccccc2)cc1 (centres undefined) do in these assays?
PNC inhibitor: inconclusive; HPGD inh: -2.1%; ALDH1A1 block: 7.9%

Results for COc1ccccc1NC(=O)Cc1noc(CSc2n[nH]c(N)n2)n1 ?
ALDH1A1 block: 8.9%

How did CC(=C/c1ccco1)/C=N/NC(=O)Cc1cccn1C do in these assays?
PNC inhibitor: 41.5; HPGD inh: -25.8%; ALDH1A1 block: 25.1µM*

Results for CC(=O)/C(N=Nc1c(C)n(C)n(-c2ccccc2)c1=O)=C(\C)O ?
ALDH1A1 block: 3.8%

How did CC1(C)N=C(N)N=C(N)N1c1cccc(CSc2ccccc2)c1 do in these assays?
HPGD inh: -6.3%; ALDH1A1 block: 4.8%[13.5 µM]

How did Fc1ccc(/C=C2\CCCC3=C2NC(=S)NC3c2ccc(F)cc2)cc1 (centres undefined) do in these assays?
PNC inhibitor: 31.2; HPGD inh: 25.1µM*; ALDH1A1 block: inconclusive

Results for O=C(N/N=C/c1ccc2c(c1)OCO2)C(O)c1ccccc1 (centres undefined) ?
PNC inhibitor: -26.9; HPGD inh: inconclusive; ALDH1A1 block: inconclusive

How did O=C(CN1CCCN(S(=O)(=O)c2ccc(Br)s2)CC1)Nc1ccc(Cl)cc1 do in these assays?
PNC inhibitor: 23.3; HPGD inh: -11.9%; ALDH1A1 block: 4.47µM*

How did CN1CCN(C(=S)SCC(=O)Nc2nc(-c3ccccc3)c(-c3ccccc3)o2)CC1 do in these assays?
PNC inhibitor: inconclusive; HPGD inh: -21.5%; ALDH1A1 block: inconclusive

Results for O=C(/C=C/c1ccc(Cl)cc1)N1CCN(c2ccc(Cl)cc2[N+](=O)[O-])CC1 ?
PNC inhibitor: 16.4; HPGD inh: -12.5%; ALDH1A1 block: -6.7%

What do the screens show for `CCCN1C(=O)/C(=C\C=C2/C=CN(CC)c3ccccc32)SC1=S`?
PNC inhibitor: -29.7; HPGD inh: -15.1%; ALDH1A1 block: 5.01µM*

Results for Cc1ccc(NC(=O)C(=O)NN=C2CCCC2)cc1C ?
ALDH1A1 block: 2.3%

Results for COc1ccc(C=NCC2COc3ccccc3O2)cc1OC (centres undefined) ?
PNC inhibitor: 49.1; HPGD inh: -18.9%; ALDH1A1 block: inconclusive

What do the screens show for `Cc1ccccc1C(=O)NC(=S)Nc1ccc2[nH]c(=O)[nH]c2c1`?
ALDH1A1 block: -7.6%

Results for Cc1ccc(C)c(C(=O)CSc2n[nH]c(-c3ccncc3)n2)c1 ?
PNC inhibitor: -10.5; ALDH1A1 block: 5.01µM*

Results for CNc1sc(C(=O)c2cccs2)c(N)c1-c1nc2ccccc2s1 ?
PNC inhibitor: 26.0; HPGD inh: 15.8µM*; ALDH1A1 block: 1.78µM*

What do the screens show for `O=C(Nc1cnccn1)c1csc2ccccc12`?
PNC inhibitor: 1.9; HPGD inh: -21.3%; ALDH1A1 block: inconclusive

What do the screens show for `N#CCCN(CCC#N)C(=O)c1ccc2c(c1)OCO2`?
PNC inhibitor: -18.5; HPGD inh: -3.4%; ALDH1A1 block: 12.9%

Results for Fc1ccc(C2=Nn3c(Cc4ccccc4F)nnc3SC2)cc1 ?
PNC inhibitor: 2.5; HPGD inh: -14.3%; ALDH1A1 block: -4.1%

What do the screens show for `O=c1cc(-c2ccccc2)nc2nc(CCc3ccccc3)[nH]n12`?
PNC inhibitor: -106.5*; HPGD inh: -8.8%; ALDH1A1 block: -3.3%

What do the screens show for `COc1ccc(S(=O)(=O)CCC(=O)Nc2cccc(OC)c2)cc1`?
ALDH1A1 block: -3.8%

How did CCC(C)NC(=O)CN(c1ccc(OC)cc1)S(=O)(=O)c1ccc(NC(C)=O)cc1 (centres undefined) do in these assays?
PNC inhibitor: -126.9*; HPGD inh: -9.3%; ALDH1A1 block: inconclusive

How did Cc1cccc(OCCCC(=O)NCC(=O)Nc2cccc(C)c2C)c1 do in these assays?
ALDH1A1 block: -3.9%

How did COc1ccc(S(=O)(=O)Oc2ccc3c(c2)O/C(=C\c2cccnc2)C3=O)cc1 do in these assays?
PNC inhibitor: -6.6; HPGD inh: 15.8µM*; ALDH1A1 block: 7.94µM*

Screening data from PubChem BioAssay.
